From PubChem BioAssay (NCI) come the findings set out here.

The structures appear in SMILES notation. The panel holds about 83,000 compounds, 20% with a hit somewhere; the sample as a whole holds those more often.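 Interpretation: 100, growth as untreated; towards 0, rising growth inhibition; 0, no net growth; 0 to -100, cell death. Compounds scoring below 10 were considered active.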 Active and inactive are the calls of the source.

In this experiment the test system is MDA-MB-468 breast. Put plainly: NCI-60 one-dose screen, 48 h (100 = growth as untreated, 0 = no growth, -100 = all killed). Particulars: 10 µM unless noted.
`COc1ccc(C(=O)c2cc(C)c(OC)c(C)c2)c(OC)c1N(C(=O)CCl)C(=O)CCl`: the growth is 3.62% (active).

With `CCN1CCN(S(=O)(=O)c2oc(-c3ccc(Cl)cc3)nc2C#N)CC1`, the growth was 24% (inactive).

For the compound `CC1(C)NCCC[C@]2(C)[C@H]3CC=C4[C@@H]5C[C@@](C)(CO)CC[C@]5(C)CC[C@@]4(C)[C@]3(C)CC[C@@H]12`, the growth was 67.6% (inactive).

Regarding `O=C1N(c2ccccc2)C(=S)N[C@]12[C@H](c1ccccc1)C1CCCN1[C@]21C(=O)NC2C=CC(Cl)=C[C@H]21` (stereo not given in full), the growth was 99.7% (inactive).

For the compound `CC(=O)/C(=C/c1ccc(Br)cc1)C(=O)c1ccccc1`, the growth was 92.3% (inactive).

On to `CNC(=O)c1cc(Oc2ccc3nc(NC(=O)c4cc(C)cc(C)c4)sc3c2)ccn1`, for which the growth is 50.2% (inactive).

As to `O=C(Nc1ccc(Oc2ccc(F)cc2)c(Cl)c1)c1cnccn1`, the growth was 31.8% (inactive).

With `C=CCSc1n[nH]c(-c2cccs2)n1`, the growth was 95.6% (inactive).

Turning to `Cc1cc2ccccc2c(O)c1C#N`, the growth is 117% (inactive).

As for `COc1cc(-c2nc(SC(C)C)nc(Nc3cccc(C)c3)c2C#N)cc(OC)c1OC`, the growth was 117% (inactive).

Turning to `O=C(CCl)Nc1ccc2c(c1)C(=O)c1ccc(NC(=O)CCl)cc1C2=O`, the growth is -75.7% (active).

In the case of `O=S(=O)(NCCCNc1nccc(-c2c(-c3ccccc3)nc3occn23)n1)c1ccc(Cl)cc1`, the growth was 67.1% (inactive).

As for `O=C(CCCCCCN1CC(=O)N2[C@@H](c3cc(F)cc(F)c3)c3[nH]c4ccccc4c3C[C@H]2C1=O)NO`, the growth was 50.4% (inactive).

Regarding `C[C@H](NC(=O)c1c(N)nn2cccnc12)c1cc2cccc(C#Cc3cnn(C)c3)c2c(=O)n1-c1ccccc1`, the growth is -21.2% (active).

With `Cc1cccc(NC(=O)c2sc3nc4c(cc3c2N)CCC4)c1C`, the growth is 10.6% (inactive).

As for `CC1CCCN(CCCCCOc2ccc3oc4ccc(Cl)cc4c(=O)c3c2)C1` (stereo not given), the growth was 68.7% (inactive).

With `O=S(=O)(O)C(Nc1ccccc1)c1ccccc1` (stereo not given), the growth is 92.7% (inactive).

In the case of `Cc1ccc(-c2csc(/N=C3\C(=O)Nc4ccccc43)n2)cc1`, the growth was -12.5% (active).

With `C=CCn1c(SCC(=O)Nc2ccc(C(=O)/C=C/c3cc(OC)c(OC)c(OC)c3)cc2)nnc1-c1cc(OC)c(OC)c(OC)c1`, the growth is 26.1% (inactive).

Turning to `O=C1N[C@@H]2[C@@H](O)[C@@H](O)[C@H](O)C[C@H]2c2cc3c(c(O)c21)OCCO3`, the growth was -27.2% (active).

In the case of `Cc1[nH]c2ccc(F)cc2c1CCNC(=O)C1CCN(C(=O)c2ccccc2)CC1`, the growth is 87.7% [25 µM] (inactive).

Regarding `CCN(CC)c1ccc(C2=NN(C(C)=O)C(c3cc(OC)c(OC)c(OC)c3)C2)cc1` (stereo not given), the growth is 17% (inactive).

In the case of `O=C(NCc1cccnc1)c1cc(-c2csc3c(=O)cc(N4CCOCC4)oc23)cc2c1OCCO2`, the growth was 10.7% (inactive).

On to `Brc1ccc(-c2cnc3nonc3n2)cc1`, for which the growth is 50.1% (inactive).

As to `CC(C)C(=O)Nc1nc2c(s1)CCCc1ccn(S(=O)(=O)c3ccccc3)c1-2`, the growth is 95.3% (inactive).

In the case of `O=NC1CC=CCC1c1ccccc1` (stereo not given), the growth was 104% (inactive).

On to `COc1ccc(-c2nc3sccn3c2-c2ccnc(NCCCNS(=O)(=O)c3ccc(C)cc3)n2)cc1`, for which the growth was 37.9% (inactive).

Regarding `Cc1csc2ccc(Cl)cc12`, the growth was 96.8% (inactive).

Take `COc1ccc2nc3cc(Cl)ccc3c(N3CCN(c4nccc(Nc5ccccc5)n4)CC3)c2c1`: the growth is 37.9% (inactive).

Consider `COc1cc(NC(=O)c2cncnc2Nc2ccc3c(ccn3Cc3ccccn3)c2)cc(OC)c1`, for which the growth was 15.6% (inactive).

Turning to `Cn1c(=O)cc(NC(=O)CN2CCN(c3cc4c(cc3F)c(=O)c(C(=O)O)cn4C3CC3)CC2)[nH]c1=O`, the growth was 92.6% (inactive).

In the case of `O=C(O)c1ccc[n+](CC(=O)N2CCN(c3cc4c(cc3F)c(=O)c(C(=O)O)cn4C3CC3)CC2)c1`, the growth was 81.4% (inactive).

For the compound `CN1CCN(Cc2ccc(NC(=O)c3cncc(C#Cc4cnc(N)cc4C#N)c3)cc2C(F)(F)F)CC1`, the growth is -4.22% (active).

`COc1cc(-c2nn(-c3ccc(C(=O)O)cc3)cc2C(=O)O)ccc1O`: the growth is 103% (inactive).

For the compound `CC1C(=NC(=O)c2cnccn2)C(C)C(c2ccc(Cl)cc2)NC1c1ccncc1` (stereo not given), the growth is 92.9% (inactive).

Consider `O=c1c(Br)ccc(Br)cc1Br`, for which the growth is -65.9% (active).

`CS(=O)(=O)c1ccc(NC(=O)c2ccccc2)nc1`: the growth was 105% (inactive).

As for `CCCCCN1C=C/C(=C\C(=O)n2ccc3ccccc32)c2ccccc21`, the growth was 73% (inactive).

`CC/C=C\C[C@@H](O)C/C=C1/C(=O)C=C[C@H]1C/C=C\CCCC(=O)OC`: the growth is 15.9% (inactive).

`CC(NNC(=S)N1CCCCCC1)c1ccc2ccccc2n1` (stereo not given): the growth was 30.3% (inactive).
